Records with an inconclusive call do not appear. Calls of active or inactive are those of the source. Calls follow the shape of the full dose curve.

The test can be described thus: Confirmation Concentration-Response Assay for Modulators of Lamin A Splicing. Particulars: HeLa lamin A splicing GFP/RFP minigene, Acumen, 48 h; RFP activity: RFP channel at top concentration, at 46.1 µM; ratio activity: GFP/RFP ratio at top concentration, at 46.1 µM; series mostly up to 46.1 µM. From the text: NCGC Assay Overview: Hutchinson-Gilford Progeria Syndrome (HGPS) is a pediatric premature aging disease caused by a spontaneous mutation in the lamin A/C (LMNA) gene. The mutation activates a cryptic splice site in the LMNA pre-mRNA which results in production of a pre-lamin A protein that cannot be processed properly. The mutant protein accumulates in the nucleus and negatively affects numerous cellular functions. Correction of the splicing defect in HGPS patient cells using a targeted oligonucleotide (exo11) leads to reversal of the cellular disease phenotypes. To identify small molecule modulators of aberrant LMNA splicing, a homogenous assay was constructed in HeLa cells that used a GFP containing minigene to report on correction of aberrant splicing in lamin A and a RFP (DsRed2) to report on cell viability, uniformity and nonspecific effects on the assay signal. This assay was adapted to laser-scanning microplate cytometry (Acumen, TTP Labtech) where miniaturization of the assay to a 1,536-well plate format was possible. Select compounds active in the primary screen (AID 1487) were chosen for confirmation based on potency, efficacy, SAR and activity in other assays in PubChem and at NCGC. References: Bowen, W. P.; Wylie, P. G. Application of Laser-Scanning Fluorescence Microplate Cytometry in High Content Screening. Assay Drug Dev Technol 2006;4:209-221. Scaffidi P, Misteli T. Reversal of the cellular phenotype in the premature aging disease Hutchinson-Gilford progeria syndrome. Nat. Med. 2005;11:440-445.
NCGC Assay Protocol Summary: Reagents/Controls: Stable clones expressing DsRed2 and lamin A-EGFP were generated by Cell and Molecular Technologies in S3 HeLa cells. HeLa cells were prepared for the assay when they were 70-90% confluent. The cells were counted and resuspended in Opti-MEM I (no phenol red; Gibco), 2% FBS, 1% penicillin/ streptomycin (Gibco) at concentration of 120 cells/uL concentration. The suspension was passed through a Falcon basket filter with pore size 40um (Beckton Dickson). Control titrations: column […] 1536-well plate contained a sixteen point titration (1:2 dilutions) in duplicate of ancitabine (Sigma: A8598) beginning at 40 uM final concentration. Column 2 contained a sixteen point titration (1:2 dilutions) of cycloheximide beginning at 1.4 mM final concentration. Column 3 contained ancitabine at 40 uM and column 4 contained was the vehicle control (0.5% DMSO final concentration). Assay Steps: 5 uL of HeLa cells were plated in Aurora LoBase black clear bottom (cyclic-olefin polymer) 1536-well plates at a final density of 600 cells/well. Controls and library compounds were added with a 1536-well pin array using the Kalypsys pin-tool. The plates were then incubated for 48 hrs in a cell-culture incubator (37 °C; 5% CO2, 98% humidity). Following incubation the plates were read on the Acumen Explorer using the 488 nm laser. Data was collected on objects between 10 and 100 um in size. Cell objects were defined by a 15 um width x 10 um depth filter. The ratio of the total object intensity in PMT1 (500-530 nm emission; GFP) over PMT3 (575-640 nm emission; RFP) was calculated for analysis. Keywords: NIH Roadmap, MLSCN, MLI, MLSMR, qHTS, NCGC, lamin A, Progeria, RNA splicing.

Turning to `CN1C(=O)CCS(=O)(=O)[C@@H]1c1ccc(Cl)cc1`, the RFP activity is -19.9%, the result was inactive and the ratio activity is -2.66%.

`c1ccc(C2OCCN3CCCCC23)cc1` (stereo unspecified): the RFP activity was -2.54%, the outcome was inactive and the ratio activity was -7.51%.
